Only some compounds are listed: those with a hit (about 15% of all), similar ones and a draw of the others.
Sm TGR block: blocks Schistosoma mansoni thioredoxin glutathione reductase; purified TGR, DTNB reduction, TNB absorbance 405 nm; actives 3% (n = 360,000); Q962Y6; Potency, µM (highest dose often 114 µM), for the others: top-dose activity change, negative = inhibition, hits mostly inhibitors; also: potency is read from the fitted curve at half-maximal effect; % is scaled to controls: 0 for no effect and ±100 for the full control effect; nearly all actives have a fitted effect of over 60% in size
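Kinetic colorimetric format: TGR-catalysed, NADPH-driven DTNB reduction monitored via TNB absorbance. Enzyme dispensed at 20 nM; compound exposure 15 min at room temperature before reaction start.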
Pf growth 48h: P. falciparum growth inhibition at 48 hours (one generation); Potency, µM (series often up to 28.7 µM), for the others: top-dose activity change, negative = inhibition, most hits filed as inhibitors; actives 5.9% (n = 310,000); P. falciparum luciferase growth in erythrocytes, 48 h; also: potency is read from the fitted curve at half-maximal effect; % is scaled to controls: 0 for no effect and ±100 for the full control effect
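Luciferase-expressing parasites in RBCs, 2% Hct / 0.1% parasitemia final; RPMI 1640 + 0.5% Albumax; 37 C, 5% CO2, one generation; luminescence read-out, lower signal = inhibition.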
Pf growth 96h: P. falciparum growth inhibition at 96 hours; P. falciparum luciferase reporter growth, 96 h; Potency, µM (doses to about 28.7 µM), inactives show at the top dose activity change, negative = inhibition, hits mostly inhibitors; actives 6.9% (n = 320,000); AID 504834; also: potency is read from the fitted curve at half-maximal effect; % is scaled to controls: 0 for no effect and ±100 for the full control effect
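Parasite growth measured via integrated firefly luciferase reporter in P. falciparum. Infected erythrocytes at 2% hematocrit, 0.05% parasitemia final were treated 96 hours at 37 C under 5% CO2, and luminescence was read.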
HCV inhibitor: HCV inhibition | Huh7.5.1 HCVcc-Cre infection, luciferase reporter, 44 h | Potency, µM (series often up to 41.8 µM), without a hit: at the highest dose activity change, negative = inhibition, actives largely listed as inhibitors | actives 3.4% (n = 340,000); also: potency is read from the fitted curve at half-maximal effect; % is scaled to controls: 0 for no effect and ±100 for the full control effect
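Infectious HCVcc-Cre (~0.5 moi) was added to cells just after compound, with cells seeded 4 h earlier at 1,000 per well. Luciferase activity after 44 h culture reported infection; substrate was incubated 15 min at room temperature before reading.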
SARS PLP yeast: SARS-CoV PLP inhibition in yeast; actives 0.19% (n = 330,000); S. cerevisiae expressing SARS-CoV PLpro, growth rescue; Potency, µM (highest dose often 32.9 µM), for the others: top-dose activity, positive = growth rescue, usual class: activators; calls by dose curve; also: potency is read from the fitted curve at half-maximal effect; 0% is about no effect; nearly all actives have a fitted effect of over 55% in size
HCMV antiviral: inhibitors of human cytomegalovirus | AID 1259415 | actives 4.5% (n = 410,000) | activity change, negative = inhibition, % at 57.5 µM | HFF cells, HCMV-luciferase reporter, 72 h; hits give low values; in the data active = activity change below about -60%; inconclusive = no clear call, values can overlap the other calls; inactive = above about -39%; also: % is scaled to controls: 0 for no effect and ±100 for the full control effect
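Steps: HFFs plated, 16 h 37C; compounds added; HCMV-luciferase added to MOI 1 PFU/cell; 72 h 37C; OneGlo reagent, 5 min room temperature; luminescence read, normalized to controls.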
Active calls of the source: *; i = inactive; ? = inconclusive; nt = no result shown. Unless noted, calls follow the shape of the dose curve; as a rule, active = well fitted curve in the direction sought with a large enough effect; inconclusive = small, poorly fitted or top-dose-only effect, or another doubt; inactive = no such curve, though single readings can be large; an effect the other way counts as inactive or inconclusive.

SMILES	Sm TGR block	Pf growth 48h	Pf growth 96h	HCV inhibitor	SARS PLP yeast	HCMV antiviral
COc1ccc(CCN2CC(O)=C(c3nc4ccccc4c(=O)[nH]3)C2=N)cc1OC	1.2%	13.1µM*	nt	-12.8%	4.8%	-20.3
Cc1ccccc1NC(=O)Cc1nc(COC(=O)c2cc([N+](=O)[O-])ccc2NCCO)cs1	0.9%	?	?	8.91µM*	-2.4%	-4.0
COc1ccc(C(=O)N/C(=C\c2ccco2)C(=O)OCc2ccco2)cc1	28.2µM*	7.4%	-15.1%	-5.1%	-2.0%	29.3
Cn1cc([N+](=O)[O-])c(C(=O)Nc2ccn(C34CC5CC(CC(C5)C3)C4)n2)n1	1.1%	0.0%	-14.2%	2.4%	12.7%	-94.7*
O=C(NCc1ccco1)c1cc2c(s1)CSC2	17.8µM*	0.1%	?	-8.0%	-8.7%	nt
CCC(c1nnnn1Cc1ccco1)N(CCc1ccccc1)Cc1cc2cc(C)ccc2[nH]c1=O (configuration not stated)	?	13.1µM*	314.3%	?	3.6%	-28.4
Cc1cc(C)nc(Nc2ccc(N3CCOCC3)cc2)n1	0.0%	nt	nt	8.2%	-1.0%	10.4
CCOCc1c(C(=O)N2CCN(CC(=O)Nc3ccc(F)cc3)CC2)oc2ccccc12	-0.2%	?	?	-9.7%	-6.7%	10.8
CCN1CCN(c2cc(C)c3cc(NC(=S)N(CC)CC)ccc3n2)CC1	-10.0%	13.1µM*	66.3%	?	-4.0%	-28.5
C=CCN1C(=O)/C(=C/c2ccc(OC)cc2)S/C1=N/c1nccs1	4.2%	12.2%	11.7µM*	0.4%	-1.5%	-19.8
Cc1ccc(OCCCN2CCC(C(O)(c3ccccc3)c3ccccc3)CC2)cc1	nt	nt	nt	nt	nt	-18.0
COc1ccc(C(=O)NCc2ccncc2)cc1S(=O)(=O)NCc1ccc(Cl)cc1	-28.2%	?	10.4µM*	-21.2%	-1.4%	-4.5
O=C(/C=C/c1ccco1)Nc1nc(-c2ccc(F)c(F)c2)cs1	39.8µM*	?	0.7%	10µM*	0.0%	nt
Cc1ccc(S(=O)(=O)c2nnn3c2nc(NC2CCN(Cc4ccccc4)CC2)c2ccccc23)cc1C	9.0%	2.94µM*	?	?	-3.1%	nt
COc1ccc(/C=c2\s/c(=C/C(=O)c3ccc(C)cc3)[nH]c2=O)cc1OC	-1.0%	4.7%	?	?	25.5%	-32.9
CCCCC1=CC2=CC(=O)C(C)(OC(=O)CC)C(=O)C2=CN1CCN1CCOCC1 (configuration not stated)	-28.3%	?	?	0.6%	0.5%	nt
COc1ccc(CNS(=O)(=O)NCc2ccccc2)cc1OC	3.9%	-15.9%	2.2%	?	-3.4%	-18.0
OCC1(Cc2ccc(Cl)cc2)CCN(CC2CC=CCC2)CC1 (configuration not stated)	5.9%	6.57µM*	49.1%	?	0.0%	8.9
CCOc1ccc(CCNC(=O)c2oc(=O)c3ccccc3c2-c2ccc(C)cc2)cc1OCC	2.2%	nt	nt	nt	nt	9.2
O=S(=O)(c1ccc(F)cc1)N1CCCC(c2nc(-c3ccc(F)cc3)no2)C1 (configuration not stated)	-5.2%	18.0%	-2.6%	?	2.4%	-6.5
CCOc1ccc(Cc2nc(-c3nonc3N)no2)cc1OCC	-0.1%	-9.5%	1.47µM*	?	-1.6%	19.7
NC(=O)c1ccc(NC(=O)CN2CCN(C(=O)c3ccco3)CC2)cc1	-26.6%	11.8%	2.33µM*	11.0%	-3.9%	3.8
CC(C)CC1NC(=S)N(Cc2ccccc2)C1=O (configuration not stated)	6.8%	?	9.28µM*	?	-15.0%	-100.1*
CCCn1c(N)c(C(=O)CN(C)CC(=O)Nc2c(Cl)cccc2Cl)c(=O)[nH]c1=O	-11.6%	?	?	22.7%	1.1%	-30.5
O=S(=O)(NNc1ncc(C(F)(F)F)cc1Cl)c1ccccc1	-0.8%	23.6%	71.6%	11.8%	19.0%	22.6
SMILES	Sm TGR block	Pf growth 48h	Pf growth 96h	HCV inhibitor	SARS PLP yeast	HCMV antiviral
COC(=O)C1CCN(C2CN(Cc3ccccc3)S(=O)(=O)C2)CC1 (configuration not stated)	nt	nt	nt	nt	nt	-2.1
Cc1nc(NCc2cccnc2)c2c3c(sc2n1)CCCC3	7.6%	?	-52.5%	7.08µM*	-2.0%	11.5
COc1cccc(NS(=O)(=O)c2ccc3[nH]cc(C(=O)NC(C)c4ccccc4)c(=O)c3c2)c1 (configuration not stated)	5.5%	nt	nt	nt	nt	?
COc1cccc(-n2c(SCC(=O)N3CCc4ccccc43)nc3c([nH]c4ccccc43)c2=O)c1	-1.9%	nt	nt	nt	nt	28.2
COc1ccc(C(C)NC(=O)c2ccc(Br)cc2)cc1OC (configuration not stated)	-6.1%	17.9%	0.0%	14.3%	-2.7%	7.6
COc1ccc(CS(=O)(=O)CC2(O)CCN(C(=O)c3cccc(C(F)(F)F)c3)CC2)cc1	21.0%	14.7µM*	3.0%	-2.7%	1.1%	30.5
CCCc1cc(=O)oc2c3c(ccc12)OCN(Cc1ccccc1OC)C3	-2.2%	nt	nt	nt	nt	4.2
Cc1ccc(NC(=O)COC(=O)/C=C/c2ccc(Br)o2)cc1S(=O)(=O)N(C)C	25.1µM*	-29.2%	1.4%	-23.8%	-0.2%	-37.8
Cc1ccc(C)c(N2CCN(C(=O)Cn3c(C)c4cnn(-c5ccccc5)c(=O)c4c3C)CC2)c1	-10.6%	nt	nt	nt	nt	?
CC(C)=C1SC(N2CCN(c3ccc(Cl)cc3)CC2)=NC1=O	?	0.7%	-10.7%	5.2%	-4.5%	-75.1*
O=S(=O)(c1ccccc1F)N1CCN(CCc2ccccc2)CC1	18.7%	-0.1%	32.0%	?	3.3%	-72.3*
CCOc1ccc2[nH]c(C(=O)N/N=C/c3cc(OC)c(OC)c(OC)c3)cc2c1	24.5%	nt	11.7µM*	?	-0.7%	43.1
CNCCC(Oc1ccc(C(F)(F)F)cc1)c1ccccc1 (configuration not stated)	46.2%	14.7µM*	?	?	-0.3%	31.1
Cc1ccccc1N1OC2C(=O)N(c3ccc(F)cc3)C(=O)C2C1c1ccccn1 (configuration not stated)	-8.7%	-3.1%	127.1%	-8.6%	-2.6%	4.4
Cc1cc(C)cc(-n2nnc(-c3nc(-c4ccccc4F)no3)c2C)c1	9.6%	nt	nt	nt	nt	-16.6
O=C1Nc2ccc(F)cc2C12OCCO2	-6.0%	38.0%	-5.3%	-1.1%	-2.0%	-26.4
COC(=O)C1=CN(c2ccc(OC)cc2)C=C(C(=O)OC)C1c1cc(OC)c(OC)cc1OC	-30.0%	23.6%	4.15µM*	-13.7%	0.1%	53.9
COc1ccc(CN2CSC(=S)N(Cc3ccccc3)C2)cc1	3.0%	-25.9%	10.0%	?	0.5%	?

High-throughput results deposited in PubChem BioAssay by National Center for Advancing Translational Sciences (NCATS).
